Screen size: about 48,000 compounds; about 13,000 (27%) showed an effect of 50% or more. Some of the results follow.

The assay relates to Wolbachia pipientis. Nature of the assay: Anti-Wolbachia Cell-Based Screen. The format is functional. Further details: scale not given: in the data most compounds retested in dose-response had high values. Particulars: 5 µM.
With `CCc1cc(-c2nccn2-c2ccccc2CN2CCOCC2)on1`, the “Percent Effect” value is listed as 1.321%.
The same measure for `CCCN1CCCn2nc(CNC(=O)CCOC)cc2C1`: 16.28%; for `CCN(CC)c1ncnc2c(C)nn(CC)c12`: 92.35%.
As for `COCCCN(C)C(=O)c1nnn(-c2ccccc2Cl)c1C`, the “Percent Effect” value was -5.685%.
As for `CN(C)c1nc(N)nc(CSCCC(=O)Nc2cccc(Cl)c2)n1`, the figure is 5.106%; as for `Cc1cccnc1CN(C)C(C(=O)O)c1ccc(-n2cccn2)cc1` (stereo not drawn), -2.38%.
The same measure for `CCCOc1ccc2ccccc2c1CN1CC[C@@]2(O)CCNC[C@H]2C1`: 3.118%.
For the compound `COc1ccc(CNC(=O)CNc2cc3c(cc2Cl)OCCO3)cc1`, the “Percent Effect” value is 11.87%.
Consider `CCC1=NC2(CCC(C(=O)Nc3ccc(C)nc3)CC2)C(=O)N1C` (stereo not drawn), for which the “Percent Effect” value is 107.3%.
The same measure for `O=C(c1cc(-n2cccn2)ccc1Cl)N1CCC(N2CCCC2=O)CC1`: 95.9%.
The same measure for `CCCN1CCN(Cc2cn(CCC(N)=O)c3ccccc23)CC1`: 5.612%; for `Cc1nc(C(=O)N2CCCC2c2cncc(CN3CCCC3)n2)co1` (stereo not drawn): 62.39%.
As for `c1ccc(CCCN2CCN(c3ccc4nncn4n3)CC2)cc1`, the figure is 101.5%; as for `CNC(=O)C1CCCN(c2nc3c(-c4ccccc4)csc3c(=O)[nH]2)C1` (stereo not drawn), 3.58%.
For `FC(F)Oc1ccccc1CNCc1cc(Br)c2c(c1)OCO2`, the “Percent Effect” value is given as 6.017%.
As for `Cn1ccnc1CN1CCCN(C(=O)c2ccc3cc[nH]c3c2)CC1`, the figure is 138.1%; as for `O=C1NC[C@@]2(C(=O)O)CN(Cc3cccc(CN4CCOCC4)c3)C[C@@H]12`, -10.55%; as for `Cc1nc(C)n(CC(C)C(=O)N2CCC(N3CCC(O)CC3)CC2)n1` (stereo not drawn), -19.51%.
As for `CN(C)C(=O)CN1CCC2(CCCN(Cc3ccsc3)C2)C1=O` (stereo not drawn), the figure is -8.794%; as for `COC(=O)C1CCCN1C(=O)c1ccc(Cl)cc1F` (stereo not drawn), 16.38%; as for `COCCN1C(=O)CO[C@H]2CN(S(=O)(=O)c3ccccc3)C[C@H]21`, 1.954%.
As for `CO[C@@H]1CCN(S(=O)(=O)c2cccs2)[C@H]1Cc1ccccc1`, the figure is 7.736%.
`CC(C)n1cc(CN2CCCN(C(=O)C(C)n3cncn3)CC2)cn1` (stereo not drawn): the “Percent Effect” value is 115.2%.
With `CC1(C)Cc2nc(C(C)(C)C)ncc2C(NC(=O)CN)C1` (stereo not drawn), the “Percent Effect” value came out at 108.4%.
The same measure for `COC(=O)C1CCCN1C(=O)c1cc(CC(C)C)no1` (stereo not drawn): -6%; for `COc1ncc(CN2CCC3(CCCN(CC4CCCCC4)C3)C2)cn1` (stereo not drawn): 96.23%.
The same measure for `Cc1ccc(CN(C)C(=O)CN2CCCC2Cn2cncn2)cc1` (stereo not drawn): -14.18%; for `Cc1cccc(-c2noc([C@@H]3Cc4nc[nH]c4CN3)n2)c1`: -0.5604%.
As for `CCc1csc(CNCC(=O)Nc2ccc(Cl)c(C)c2)n1`, the figure is 20.64%; as for `Cn1cncc1-c1nnc([C@H]2CCN(CC3CCCCC3)C2)o1`, -8.237%.
With `CC(NC(=O)NC1CCN(Cc2ccncc2)CC1)c1ccc(F)cc1` (stereo not drawn), the “Percent Effect” value is on record as 24.84%.
With `CC(=O)c1c(F)cccc1NC1CCN(C(=O)C2CCCCC2)CC1`, the “Percent Effect” value is 1.543%.
The same measure for `OCC1(Cc2ccc(Cl)cc2)CCN(Cc2cccnc2)CC1`: -27.42%.
Take `CNC(=O)NC(=O)CN(CC(C)O)c1ccccc1` (stereo not drawn): the “Percent Effect” value is 1.255%.
As for `CCOC[C@]12COC[C@H]1CN(Cc1ccc(F)c(F)c1)C2.O=C(O)C(F)(F)F`, the figure is 108.4%.
The same measure for `COc1cc(Cl)ccc1CNC(=O)N(C)C(C)CS(C)(=O)=O` (stereo not drawn): 2.125%.
On to `Cc1cccc(SC2CCN(C(=O)CCCn3cnnn3)CC2)c1`, for which the “Percent Effect” value turned out to be 97.25%.
As for `CN1CCC(Cc2nc(-c3ccnn3C)n(Cc3ccccc3)n2)CC1`, the “Percent Effect” value is reported as -2.907%.
The same measure for `Cn1ccc(C(=O)N2CCc3[nH]nc(Nc4ccccc4)c3C2)n1`: 131.4%; for `COCC(=O)N1CC[C@]2(O)CCN(Cc3cccnc3OC)C[C@@H]2C1`: 17.33%; for `CCc1nc(N2CCCC(CCCOC)C2)c2cnn(C)c2n1` (stereo not drawn): 108.6%.
On to `COc1cccc(CC(=O)NCCc2nnc3n2CCCCC3)c1`, for which the “Percent Effect” value is -1.985%.
As for `O=c1[nH]c(CCN2CCN(CC(F)(F)F)CC2)nc2ccccc12`, the figure is -18.37%.
The same measure for `Cc1ccc(CN(C)C(=O)NCC(C)(C)CCS(C)(=O)=O)s1`: -3.781%.
As for `CS(=O)(=O)c1nccn1Cc1ccc(Cl)cc1`, the figure is -5.692%.
In the case of `Cc1ccsc1CNC(=O)NC(C)c1ccc2c(c1)CCC(=O)N2` (stereo not drawn), the “Percent Effect” value was 96.96%.
In the case of `Cc1cncc(C2CCCN(Cc3ccncc3)C2)n1` (stereo not drawn), the “Percent Effect” value was determined as 93.31%.
For the compound `CCN1CCC2(CN(C(C)=O)CC23CCN(CC2CC2)CC3)C1=O.O=C(O)C(F)(F)F` (stereo not drawn), the “Percent Effect” value turned out to be -51.48%.
Consider `O=C(N[C@@H]1CCNC[C@H]1O)c1cc(F)cc(Cl)c1`, for which the “Percent Effect” value is reported as 0.509%.
The same measure for `Cn1cnc2c1CCN(CCCOc1ccc(C#N)cc1)C2`: -1.382%; for `Cc1ccn(CCNc2ncnc3c2CCN(c2cnccn2)CC3)n1`: 7.115%; for `Cc1cnn(CCC(=O)Nc2ccc(F)cc2OCC2CC2)c1`: -3.72%.
The same measure for `CCc1nc2n(n1)CC(NCc1nc(Cc3ccccc3)no1)CC2` (stereo not drawn): 105.9%.
As for `CCS(=O)(=O)N1CCOC2(COCCN(C(C)=O)C2)C1` (stereo not drawn), the figure is -3.912%.
In the case of `OC1(Cn2ccc3ncccc32)CCN(Cc2cccnc2)CC1`, the “Percent Effect” value came to 93.84%.
As for `Cn1ncc(N2CCC(CNC(=O)[C@@H](N)C3CCCCC3)CC2)cc1=O`, the figure is -13.96%.
As for `CN(CC1(CO)CCC1)C(=O)C1CCC(=O)N(Cc2ccc(Cl)cc2)C1` (stereo not drawn), the figure is 0.1062%; as for `O=C1NCC[C@]12CN(Cc1ccco1)C[C@H]2c1ccccc1`, 13.69%; as for `COc1ccccc1C(=O)N1CCCC1c1ncc2c(n1)CCNC2.Cl` (stereo not drawn), 126.5%.
The same measure for `O=C(c1cnco1)N1CCC(Cc2ccc3ncccc3c2)CC1`: 111%.
Regarding `Cn1nnc2c1CCN(C(=O)CC1CC1)C2COCCN1CCCC1` (stereo not drawn), the “Percent Effect” value is recorded as -8.962%.
The same measure for `Cc1ccccc1N1CCN(C(=O)CSc2ccncc2)CC1=O`: -3.872%; for `CCOC(=O)NCCC(=O)NCc1ccc(Oc2cccc(F)c2)nc1`: 3.713%; for `Cc1ccc(N2CCCC(NCC(=O)Nc3cc(C)no3)C2)nn1` (stereo not drawn): 8.409%.
On to `CN(C)C(=O)Cc1ccccc1NCc1cc(C#N)ccc1F`, for which the “Percent Effect” value is 6.834%.
In the case of `CC(CCN1CCCn2nc(CNS(C)(=O)=O)cc2C1)c1ccccc1` (stereo not drawn), the “Percent Effect” value was determined as 111.7%.
On to `Nc1nc(NCCc2[nH]nc3c2CCCC3)cc(N2CCOCC2)n1`, for which the “Percent Effect” value is -17.88%.
As for `O=C(CCc1ccncc1)Nc1ccc(OCC2CCOCC2)cc1`, the figure is 5.919%; as for `COCc1nc2cc(NCc3sc(C)nc3C)ccc2o1`, 1.098%.
The same measure for `CN(C)CCCNC(=O)c1ccccc1NC(=O)c1ccccc1Cl`: 105.1%; for `O=C1CCCc2cc(S(=O)(=O)NCc3ccccn3)ccc2N1`: -1.258%.
In the case of `Cc1ncc2c(n1)CN(CC(=O)Nc1nncs1)CC2`, the “Percent Effect” value is reported as 10.92%.
The same measure for `CCN(CC1CCOC1)C(=O)NCc1nnc2n1CCCCC2` (stereo not drawn): 91.82%; for `CC(C)(C)c1nnc2n1C(C(=O)N1CCOCC1)CC2` (stereo not drawn): 111.9%.
The same measure for `CCCOc1ccc(CNc2cncc(-n3cccn3)n2)cc1`: 92.88%.
As for `O=C(NCCSC1CCCC1)c1cc(Cl)ccn1`, the figure is 3.584%.
As for `CN(Cc1n[nH]c(=O)n1CCc1ccccc1F)S(C)(=O)=O`, the “Percent Effect” value was -6.047%.
On to `CC(CNS(N)(=O)=O)Oc1ccc(Cl)cc1` (stereo not drawn), for which the “Percent Effect” value was -13.16%.
Consider `COCCCN(C)c1nc(-c2ccncc2)nc(C)c1C`, for which the “Percent Effect” value was -12.12%.
As for `Cn1/c(=N/C(=O)CSCC(=O)Nc2nccs2)sc2ccccc21`, the figure is -2.902%; as for `CCCn1cnnc1CNCc1c[nH]nc1-c1ccc(F)cc1`, -2.592%.
With `O=C1[C@@H]2CCN(CC3CC3)C[C@@H]2OCCN1c1ccsc1`, the “Percent Effect” value is recorded as -4.722%.
As for `CCOc1ccc(NC(=O)c2oc(CC)cc2C)cc1CO`, the figure is -16.02%; as for `Cn1nc(C2CN(C(=O)c3cscn3)C2)c2nccnc21`, -8.374%; as for `Cn1ccc(C(=O)NCc2ccc(Cn3ccnc3)cc2)cc1=O`, -4.475%.
For the compound `CCCc1noc(C(C)N2CC(n3cccn3)C2)n1` (stereo not drawn), the “Percent Effect” value is 2.136%.
The same measure for `CC(C)N(C)C(=O)CN1C(=O)OC[C@@H]1c1ccccc1`: -15.23%; for `CC(C)n1cc(CN2CCCN(C(=O)c3ccc[nH]3)CC2)cn1`: -9.453%; for `CO[C@H]1C[C@@H]2CN(C(=O)c3cccc4c3OCCO4)C[C@@H]2C1`: 78.24%.
The same measure for `CC(=O)N1CCN(c2cc(CCN)nc(C3CC3)n2)CC1.Cl`: 89.11%; for `COc1ncccc1CN1CCn2c(C(=O)N3CCCC3)cnc2C1.O=C(O)C(F)(F)F.O=C(O)C(F)(F)F`: -2.628%; for `CN(Cc1nc(Cc2cccc(C(F)(F)F)c2)no1)CC1CCCCO1` (stereo not drawn): 99.9%.
The same measure for `O=C(Nc1ccccc1C(=O)N1CCCC1)NC1CCOCC1`: -1.242%.
For `Cn1nnnc1SCCNC(=O)c1c[nH]nc1C1CCCCC1`, the “Percent Effect” value is -16.51%.
The same measure for `CC(=O)N1CCC(c2n[nH]c3nccnc23)CC1`: 120.8%; for `N#Cc1ccc(NCC(=O)Nc2ccn(Cc3cccnc3)n2)cc1`: 0.1964%; for `Cc1ncnc2c1CCN(CC1CCOC1)CC2.O=C(O)C(F)(F)F` (stereo not drawn): 17.43%.
As for `CC(C)c1csc(C2CCCN(C(=O)Cn3ccccc3=O)C2)n1` (stereo not drawn), the figure is -10.1%; as for `Cc1ccccc1CNC(=O)N1CC[C@@H]2CN(C)S(=O)(=O)[C@@H]2CC1`, -7.794%; as for `O=C(c1ccc(-c2nc[nH]n2)cc1)N1CC[C@H](CO)[C@@H](O)C1`, 11.14%.
As for `CN1CCCN(C(=O)c2cc(-c3cc[nH]n3)n3ccccc23)CC1.O=C(O)C(F)(F)F.O=C(O)C(F)(F)F`, the “Percent Effect” value is recorded as 9.313%.
Turning to `CC1=C[C@@H](CC#N)[C@H](C(C)C)C[C@H]1CC(=O)N1CCN(C)CC1`, the “Percent Effect” value stood at 13.63%.
As for `CCOC(=O)[C@]12CCCN(Cc3nccs3)C[C@H]1CN(CCOC)C2.O=C(O)C(F)(F)F.O=C(O)C(F)(F)F`, the figure is -1.05%.

The values are drawn from ChEMBL document CHEMBL3988442, “University of Dundee, Small-Polar-MMV Screening Library” (2021).
